# Measured values reported in the supplement of paper PMC4709259.
# Structures can show the parent of a compound that is named as a salt. ± gives the standard deviation.
# Legend:
# [1] = system: Jurkat; test: mean cell size (FSC-A) relative to DMSO control (fraction of control); higher = larger cells; settings: 48 h
# Procedure, shortened: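 Jurkat cells seeded at 600 cells/µl were incubated 1 h, then exposed for 48h to the Enzo Screen-Well FDA Approved Drug Library v2.0 at 25µM in 0.9% (v/v) final DMSO. Drugs that cut counts below 20% of controls were diluted 10-fold and retested, down to 25nM. Cell count and mean cell size (forward scatter area) were read on an Accuri C6 flow cytometer, relative to solvent-only controls. Plates held 6-12 controls; values are means of 3 biological replicates.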
# [2] = system: Jurkat; test: cell count relative to DMSO control (fraction of control); higher = more cells (less growth inhibition); settings: 48 h
SMILES,mean cell size [1],cell count [2]
CCC1=C[C@@H]2CN(C1)Cc1c([nH]c3ccccc13)[C@@](C(=O)OC)(c1cc3c(cc1OC)N(C)[C@H]1[C@@](O)(C(=O)OC)[C@H](OC(C)=O)[C@]4(CC)C=CCN5CC[C@]31[C@@H]54)C2 [Vinorelbine] (concentration: 250 nM),0.941 ± 0.031,0.559 ± 0.048
COC(=O)[C@H]1[C@H]2C[C@@H]3c4[nH]c5cc(OC)ccc5c4CCN3C[C@H]2C[C@@H](OC(=O)c2cc(OC)c(OC)c(OC)c2)[C@@H]1OC [Reserpine] (concentration: 25 µM),0.988 ± 0.025,0.616 ± 0.098
CCc1cccc2c3c([nH]c12)C(CC)(CC(=O)O)OCC3 (centres undefined) [Etodolac] (concentration: 25 µM),1.08 ± 0.042,0.947 ± 0.018
CO[C@H]1C[C@@H]2CC[C@@H](C)[C@@](O)(O2)C(=O)C(=O)N2CCCC[C@H]2C(=O)O[C@H]([C@H](C)C[C@@H]2CC[C@@H](OCCO)[C@H](OC)C2)CC(=O)[C@H](C)/C=C(\C)[C@@H](O)[C@@H](OC)C(=O)[C@H](C)C[C@H](C)/C=C/C=C/C=C/1C [Everolimus] (concentration: 2.5 µM),0.761 ± 0.015,0.552 ± 0.072
CN(C)CCOC(c1ccc(Cl)cc1)c1ccccn1 (centres undefined) [Carbinoxamine Maleate] (concentration: 25 µM),0.968 ± 0.054,0.735 ± 0.064
O=S(=O)(O)CCS [Mesna] (concentration: 25 µM),1.06 ± 0.026,0.769 ± 0.16
OC(CCN1CCCCC1)(c1ccccc1)C1CC2C=CC1C2 (centres undefined) [Biperiden·HCl] (concentration: 25 µM),0.951 ± 0.055,0.654 ± 0.12
